From PubChem BioAssay AID1021 (Emory University Molecular Libraries Screening Center, 2008) come the findings set out here.

About 2,100 (0.95%) of roughly 220,000 compounds were called active. Shown is part of a subset that was picked to be rich in actives. Unmarked numbers belong to inactive results.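 The calls were made as follows: active = compounds that cut the binding signal by more than half at the single screening dose; inactive = the rest.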

As a reminder, the inhibition is the drop in the measured response relative to a control, in per cent.

Chain of Induced myeloid leukemia cell differentiation protein Mcl-1 (Homo sapiens) (Q07820 whole entry, looked up): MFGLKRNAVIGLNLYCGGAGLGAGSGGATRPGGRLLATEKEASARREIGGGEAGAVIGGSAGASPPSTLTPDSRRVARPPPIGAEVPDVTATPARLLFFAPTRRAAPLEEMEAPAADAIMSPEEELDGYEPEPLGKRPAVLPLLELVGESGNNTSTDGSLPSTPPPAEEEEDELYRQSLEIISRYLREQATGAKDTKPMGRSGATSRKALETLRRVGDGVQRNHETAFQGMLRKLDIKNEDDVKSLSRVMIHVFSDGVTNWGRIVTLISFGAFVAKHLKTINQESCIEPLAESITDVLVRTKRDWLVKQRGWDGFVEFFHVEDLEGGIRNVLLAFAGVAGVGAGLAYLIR

This test has as its target Induced myeloid leukemia cell differentiation protein Mcl-1 (Homo sapiens) (UniProt Q07820). The test is described as follows: disruptors of Mcl-1 and Bid BH3 peptide – biochemical, TR-FRET, 1536-well, primary screen (AID 1021).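 Also: His-tagged Mcl-1 with europium anti-His antibody binding Bid BH3 peptide; 0% = Mcl-1 plus peptide wells and 100% = peptide-only wells.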 Conditions: TR-FRET Mcl-1/Bid-Dy647 peptide binding, at 21.7 µM, active compounds read high. Background: Time-resolved FRET reads energy transfer from a long-lived donor to a nearby acceptor.
On to `CC1(C)CC(=O)C=C(Nc2ccccc2)C1`, for which the inhibition was -54%.

Turning to `COc1ccccc1-n1cn[nH]c1=S`, the inhibition was -143%.

As to `COc1ccc(/C=C/CN2CCN(Cc3ccc(C)cc3)C(CCO)C2)cc1` (configuration not stated), the inhibition was -9.23%.

Consider `Cc1cc(C)c(C2C3=C(Nc4c2c(C)nn4-c2ccccn2)c2ccccc2C3=O)c(C)c1` (configuration not stated), for which the inhibition was -27.1%.

Turning to `O=C(NNc1ccccc1Cl)C(O)(c1cccc(C(F)(F)F)c1)c1cccc(C(F)(F)F)c1`, the inhibition was 3.27%.

On to `COc1ccccc1C1CCN(c2ccc([N+](=O)[O-])cn2)CC1`, for which the inhibition was -13.5%.

On to `COc1cccc(-c2nnc(SCCOc3ccc4c(C)cc(=O)oc4c3)o2)c1`, for which the inhibition is -1.18%.

Turning to `NS(=O)(=O)c1cccc(NC(=O)COC(=O)/C=C/c2ccco2)c1`, the inhibition was -10.4%.

For `COc1ccccc1NC(=O)CSc1nc2sc(C)c(C)c2c(=O)n1Cc1ccco1`, the inhibition was -24.2%.

Regarding `CNS(=O)(=O)c1ccc(N2CCCC2=O)c([N+](=O)[O-])c1`, the inhibition was -4.05%.

As for `COCCCNCC(=O)Nc1sc(C)c(C)c1C(=O)OC`, the inhibition is 63.5% (active).

With `Cc1ccc(-c2noc(CSc3nnnn3-c3ccccc3)n2)cc1`, the inhibition is 0.82%.

Regarding `COc1ccc2nc(NC(=O)NC3CCCCC3)sc2c1`, the inhibition was -6.76%.

Regarding `Cc1ccc(Nc2cc(=O)n(C3CCCCC3)c(=O)[nH]2)cc1C`, the inhibition was 94.6% (active).

In the case of `CC1=CC=CN2C1=NC(=O)CC2(C)C(=O)N(CC(=O)NC1CCCC1)c1ccccc1C` (configuration not stated), the inhibition was 50.7% (active).

Regarding `COc1ccc(CN2CCn3ncc(C(=O)Nc4ccc(Cl)cc4Cl)c3C2=O)cc1`, the inhibition is 32%.

In the case of `Cc1ccc2c(c1)C1CN(C)CCC1N2C(=S)Nc1ccc(OC(F)F)cc1` (configuration not stated), the inhibition is -15.3%.

Take `O=C(NNC1=C(C(=O)C(F)(F)F)CCC1)c1ccncc1`: the inhibition is -42.6%.

On to `O=C(NCCc1ccccn1)c1cccnc1Oc1ccc(Cl)cc1`, for which the inhibition is -2.11%.

With `C=CCn1c(COc2ccccc2)nnc1SCC(=O)NCC(=O)OCC`, the inhibition was -8.17%.

With `CN(C)C(=O)c1nc2ccc(Cl)cn2c1CNCc1cccc(OC(F)(F)F)c1`, the inhibition is -1.45%.

In the case of `Cc1ccc(S(=O)(=O)/N=C(/Nc2ccccn2)c2ccc(Cl)cc2)cc1`, the inhibition was 1%.

Regarding `CCOC(=O)Nc1ccc2c(c1)N(C(=O)CCN1CCN(CCO)CC1)c1ccccc1CC2`, the inhibition was 51.3% (active).

With `COc1ccccc1NC(=O)/C=C/C(=O)O`, the inhibition is -31.9%.

`O=C(Nc1ccccc1)c1ccc2c(c1)OCO2`: the inhibition is 1.56%.

On to `O=C(Nc1ccc2c(c1)C(=O)OC2)Nc1cccc2ccccc12`, for which the inhibition was -19.5%.

`N#Cc1c(NCCO)ccc([N+](=O)[O-])c1NCCO`: the inhibition is -25.7%.

As to `O=C(O)CCc1cccnc1`, the inhibition was -29.9%.

Consider `CC1CN(S(=O)(=O)c2ccccc2)C(C)CN1S(=O)(=O)c1ccccc1` (configuration not stated), for which the inhibition is -4.73%.

Consider `CCn1cc(C(=O)NCc2ccc3c(c2)OCO3)c2cc(OC)c(OC)cc2c1=O`, for which the inhibition was 38.8%.

With `CSc1nc(C)cc(SC(C(C)=O)C(=O)Nc2ccccc2)n1` (configuration not stated), the inhibition is -18.3%.

Regarding `Brc1ccc(CSc2ccc(-c3ccco3)nn2)cc1`, the inhibition was -15.8%.

In the case of `O=c1cc(CCl)nc2scc(-c3ccccc3)n12`, the inhibition was -18.4%.

With `O=C(C1CCCO1)N(c1ccc(F)cc1)C1C=CS(=O)(=O)C1` (configuration not stated), the inhibition was -15.9%.

As to `CCOC(=O)CNC(=O)CSc1nnc(-c2cccc(OC)c2)n1CC`, the inhibition was -3.85%.

In the case of `COc1cccc(/C=N\NC(=O)C2=NNC(=O)C2C)c1O` (configuration not stated), the inhibition was -128%.

On to `O=C(CS(=O)(=O)c1ccc(C(F)(F)F)cn1)NNC(=O)c1ccccc1`, for which the inhibition is -2.12%.

`Cc1[nH]c2ccccc2c1/C=N\NC(=O)Cn1nnc(-c2ccccc2)n1`: the inhibition was 65.2% (active).

Regarding `COc1ccc(CNC2CCCCC2)cc1`, the inhibition was 64.1% (active).

On to `Cc1ccc(-c2nc3ccccc3[nH]c2=O)cc1`, for which the inhibition is -0.25%.

Consider `CCOc1ccc(N=C2SC(C(=O)O)CC(=O)N2C)cc1` (configuration not stated), for which the inhibition is 3.39%.

Consider `CC(Sc1nnc2c(n1)C1CCC2(C)C1(C)C)C(=O)Nc1ccccc1` (configuration not stated), for which the inhibition was 66.7% (active).

With `COc1ccccc1C(=O)Nc1ccc(OCc2nnc3c4ccccc4c(C)nn23)cc1`, the inhibition is 59.8% (active).

With `CNC(=O)c1cccc2nc3ccccc3nc12`, the inhibition was -18.3%.

As for `CCc1cc2cc(OC)ccc2nc1SCC(=O)Nc1cc(OC)c(OC)cc1C(=O)O`, the inhibition is -3.27%.

Take `OCC1(Cc2ccccc2C(F)(F)F)CCN(Cc2cccc3cnccc23)CC1`: the inhibition is -14.6%.

As to `Cc1ccc(N2CCN(C3=NC(=O)/C(=C\c4cccs4)S3)CC2)cc1`, the inhibition was 97.7% (active).

Consider `COc1ccc(CCNc2cc(C)nc3c(-c4ccc(Cl)cc4)c(C)nn23)cc1OC`, for which the inhibition is 5.91%.

In the case of `CC(C)CC(=O)NC(=S)NNC(=O)c1cccc([N+](=O)[O-])c1`, the inhibition is -73.3%.

`c1ccc(CSc2nnc(-c3ccco3)c(-c3ccco3)n2)cc1`: the inhibition is 91.7% (active).

Regarding `O=[N+]([O-])c1cc(Br)c(O)c(/C=N/Nc2nc3ccccc3s2)c1`, the inhibition was 85.8% (active).

For `O=S(=O)(/N=C(/Nc1ccccn1)c1ccccc1)c1ccc(Cl)cc1`, the inhibition was -22.6%.

Turning to `COc1cc(/C=N/NC(=O)CCc2n[nH]c(=O)[nH]c2=O)ccc1O`, the inhibition is -25.6%.

In the case of `O=C(Nc1ccc(Br)cn1)C1CCN(S(=O)(=O)c2cccs2)CC1`, the inhibition was -17.8%.

On to `O=S(=O)(c1ccccc1)N(CC(O)CN1CCCCC1)c1ccccc1` (configuration not stated), for which the inhibition is -28.8%.

For the molecule `C#CCOCCOCCOCCNc1nc(N2CCN(C(=O)C(Cc3ccc(O)cc3)n3cc(C(N)CC(C)C)nn3)CC2)nc(N2CCN(C(=O)C(Cc3ccc(O)cc3)n3cc(C(N)C(C)CC)nn3)CC2)n1` (configuration not stated), the inhibition was -1.6%.

As to `Nc1nnnn1CC(=O)N/N=C/c1ccc(-c2cccc(Cl)c2)o1`, the inhibition was -8.79%.

Turning to `O=c1[nH]c2cccnc2n1-c1ccc([N+](=O)[O-])cc1`, the inhibition was -13.5%.

`COc1cccc(NC(=O)C2c3cc(OC)c(OC)cc3C(=O)N(C)C2c2cccnc2)c1` (configuration not stated): the inhibition was 84.2% (active).

With `Oc1c(Cl)cc(Cl)c(Cl)c1Cc1c(O)c(Cl)cc(Cl)c1Cl`, the inhibition was 100% (active).

Consider `CCOC(=O)C1CCCN(C(=O)COc2ccc(N(C)S(=O)(=O)c3ccc(C)cc3)cc2)C1` (configuration not stated), for which the inhibition is -9.64%.

On to `O=C(NC1CCCCC1)N1CCc2[nH]c3ccccc3c2C1`, for which the inhibition is -16.1%.

Consider `Cn1c(=O)n(C)c2cc(C(=O)Nc3ccc4c(c3)OCO4)ccc21`, for which the inhibition is -32.5%.

With `O=C(Cn1nnc(-c2ccccc2)n1)N/N=C/c1ccc(-c2ccc(Cl)cc2)o1`, the inhibition was 61% (active).

Regarding `Cc1ccccc1-c1nnc(SCC(=O)NCc2ccc3c(c2)OCO3)n1C`, the inhibition was -9.98%.

In the case of `CCN(CC)c1ccc(S(=O)(=O)N2CCOCC2)cc1NC(=O)CSc1cccc[n+]1[O-]`, the inhibition is -69%.

On to `COc1ccc(C(=O)NNS(=O)(=O)c2ccc(C)cc2)cc1`, for which the inhibition is -16.3%.

As to `CCOC(=O)Nc1ccc(NC(=O)OCC)cc1`, the inhibition was -26.4%.

`Cc1cc(C)nc(Nc2ncn[nH]2)n1`: the inhibition is -30%.

With `Cc1cc(=O)oc2c(C(=O)c3ccccc3)c(OCC(N)=O)ccc12`, the inhibition was -15.3%.

As to `Cn1c(CSCC(=O)Nc2ccccc2)nnc1SCc1ccccc1`, the inhibition is 1.29%.

Turning to `O=C(O)CSCC(=O)Nc1cccc(C(F)(F)F)c1`, the inhibition was -0.04%.

As to `Nc1nnn(CC(=O)N/N=C/c2ccccc2)n1`, the inhibition is -50.3%.

Consider `CCCCN1CCNC1=S`, for which the inhibition is -29.5%.

On to `Cc1ccc(-c2csc3nnc(SCC(=O)NCc4ccco4)n23)cc1`, for which the inhibition was -17.3%.

As to `CC(=O)NC(CC(=O)O)c1ccc(F)cc1` (configuration not stated), the inhibition is -2.56%.

Take `Cc1ccc(-c2nc(SCC(=O)Nc3ccccc3OC(F)F)c3c(C)c(C(=O)O)sc3n2)cc1`: the inhibition was 79.3% (active).

Turning to `CCC(CC)NC(=O)CSc1nnc(-c2c[nH]c3ccccc23)o1`, the inhibition is 1.1%.

As to `N#CCCCn1c(O)c(N=NC(=O)C(O)c2ccccc2)c2ccccc21` (configuration not stated), the inhibition was -13.3%.

Regarding `NCC(=O)c1cccc2ccc[n+]([O-])c12`, the inhibition is -13.8%.

Consider `Cc1ccc(-c2nn(-c3cccc(F)c3)cc2CNCCc2ccncc2)o1`, for which the inhibition was -20.2%.

In the case of `O=C(COC(=O)c1cccc(Br)c1)Nc1cccc2c1C(=O)c1ccccc1C2=O`, the inhibition was 8.65%.

On to `Cc1ccc(C(CC(=O)O)Nc2nc(N3CCCCC3)nc(N3CCCCC3)n2)cc1` (configuration not stated), for which the inhibition was 50.7% (active).

`C/C(=N\Nc1cccc(C(=O)O)c1)c1ccc2c(c1)Nc1ccccc1S2`: the inhibition is 92% (active).

As for `O=[N+]([O-])c1cccc(C2=NCCS2)c1`, the inhibition was -9.78%.

For `COc1cc(S(=O)(=O)N(Cc2cccs2)C2CC2)ccc1-n1cnnn1`, the inhibition is 1.4%.

With `O=C(NC1CC1)c1ccc2c(c1)NC(=O)c1ccccc1S2`, the inhibition was -30.3%.

As to `FC(F)(F)c1cccc(N/N=C/c2ccccc2)c1`, the inhibition is 93.7% (active).

With `O=c1cc(C(F)(F)F)[nH]c(=O)n1C1CCCCC1`, the inhibition was -10.9%.

Take `CCOC(=O)/C(C#N)=C/c1cn(CCC(=O)O)nc1-c1ccc(Br)cc1`: the inhibition was 39.2%.

For `COc1cccc(C(=O)Nc2cccnc2)c1OC`, the inhibition is -18.8%.

Regarding `CCOC(=O)c1c(NC(=O)c2cccs2)sc(C)c1C`, the inhibition was -14.7%.
